# Test results from the supplement of paper PMC4466140.
# B1: unnamed (peptide)
# chain: NLDRSKISLPDFDDE
# B2: unnamed (peptide)
# chain: ITHRLRISIPGITGR
# What was measured:
# Assay in all cases: SPOT peptide array binding signal intensity (averaged, normalized) (arbitrary units (background-subtracted, floor 0; scale differs between SH3 domains)); higher = stronger binding of the SH3 domain to the peptide
# AgAbp1 = biological target: AgAbp1
# In short: (§1)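 Binding signal is given in arbitrary units that differ between domains and is the normalized, background-subtracted spot intensity averaged across replicates. Each GST-SH3 fusion from one of four yeast species was made in E. coli BL21(DE3), purified on glutathione Sepharose and incubated at 10 μg/ml overnight at 4°C on cellulose-bound synthetic 15-mer peptides in which cysteines were replaced by serines. Detection used anti-GST antibody, an HRP anti-mouse secondary and luminol, followed by imaging and Genespotter quantification.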
# AgBbc1 = biological target: AgBbc1
# In short: as §1
# AgBem1-D1 = biological target: AgBem1-D1
# In short: as §1
# AgBzz1-D1 = biological target: AgBzz1-D1
# In short: as §1
# AgBzz1-D2 = biological target: AgBzz1-D2
# In short: as §1
# AgCyk3 = biological target: AgCyk3
# In short: as §1
# AgFus1 = biological target: AgFus1
# In short: as §1
# AgHof1 = biological target: AgHof1
# In short: as §1
# AgHse1 = biological target: AgHse1
# In short: as §1
# AgLsb1 = biological target: AgLsb1
# In short: as §1
# AgLsb4 = biological target: AgLsb4
# In short: as §1
# AgMyo5 = biological target: AgMyo5
# In short: as §1
# AgNbp2 = biological target: AgNbp2
# In short: as §1
# AgRvs167 = biological target: AgRvs167
# In short: as §1
# AgSho1 = biological target: AgSho1
# In short: as §1
# AgSla1-D1-D2 = biological target: AgSla1-D1-D2
# In short: as §1
# AgSla1-D3 = biological target: AgSla1-D3
# In short: as §1
# CaAbp1-D1 = biological target: CaAbp1-D1
# In short: as §1
# CaAbp1-D2 = biological target: CaAbp1-D2
# In short: as §1
# CaBbc1 = biological target: CaBbc1
# In short: as §1
# CaBem1-D1 = biological target: CaBem1-D1
# In short: as §1
# CaBzz1-D1 = biological target: CaBzz1-D1
# In short: as §1
# CaBzz1-D2 = biological target: CaBzz1-D2
# In short: as §1
# CaCyk3 = biological target: CaCyk3
# In short: as §1
# CaFus1 = biological target: CaFus1
# In short: as §1
# CaHof1 = biological target: CaHof1
# In short: as §1
# CaHse1 = biological target: CaHse1
# In short: as §1
# CaLsb1 = biological target: CaLsb1
# In short: as §1
# CaLsb4 = biological target: CaLsb4
# In short: as §1
# CaMyo5 = biological target: CaMyo5
# In short: as §1
# CaNbp2 = biological target: CaNbp2
# In short: as §1
# CaRvs167 = biological target: CaRvs167
# In short: as §1
# CaRvs167-3 = biological target: CaRvs167-3
# In short: as §1
# CaSho1 = biological target: CaSho1
# In short: as §1
# CaSla1-D1-D2 = biological target: CaSla1-D1-D2
# In short: as §1
# CaSla1-D3 = biological target: CaSla1-D3
# In short: as §1
# ScAbp1 = biological target: ScAbp1
# In short: as §1
# ScBbc1 = biological target: ScBbc1
# In short: as §1
# ScBem1-D1 = biological target: ScBem1-D1
# In short: as §1
# ScBzz1-D1 = biological target: ScBzz1-D1
# In short: as §1
# ScBzz1-D2 = biological target: ScBzz1-D2
# In short: as §1
# ScCyk3 = biological target: ScCyk3
# In short: as §1
# ScFus1 = biological target: ScFus1
# In short: as §1
# ScHof1 = biological target: ScHof1
# In short: as §1
# ScHse1 = biological target: ScHse1
# In short: as §1
# ScLsb1 = biological target: ScLsb1
# In short: as §1
# ScLsb2 = biological target: ScLsb2
# In short: as §1
# ScLsb3 = biological target: ScLsb3
# In short: as §1
# ScLsb4 = biological target: ScLsb4
# In short: as §1
# ScMyo3 = biological target: ScMyo3
# In short: as §1
# ScMyo5 = biological target: ScMyo5
# In short: as §1
# ScNbp2 = biological target: ScNbp2
# In short: as §1
# ScPex13 = biological target: ScPex13
# In short: as §1
# ScRvs167 = biological target: ScRvs167
# In short: as §1
# ScSho1 = biological target: ScSho1
# In short: as §1
# ScSla1-D1-D2 = biological target: ScSla1-D1-D2
# In short: as §1
# ScSla1-D3 = biological target: ScSla1-D3
# In short: as §1
# SpAbp1-D1 = biological target: SpAbp1-D1
# In short: as §1
# SpBbc1 = biological target: SpBbc1
# In short: as §1
# SpBzz1-D1 = biological target: SpBzz1-D1
# In short: as §1
# SpBzz1-D2 = biological target: SpBzz1-D2
# In short: as §1
# SpCyk3 = biological target: SpCyk3
# In short: as §1
# SpHof1 = biological target: SpHof1
# In short: as §1
# SpHof1-2 = biological target: SpHof1-2
# In short: as §1
# SpHof1-3 = biological target: SpHof1-3
# In short: as §1
# SpHse1 = biological target: SpHse1
# In short: as §1
# SpLsb1 = biological target: SpLsb1
# In short: as §1
# SpLsb4 = biological target: SpLsb4
# In short: as §1
# SpMyo1 = biological target: SpMyo1
# In short: as §1
# SpNbp2 = biological target: SpNbp2
# In short: as §1
# SpPex13 = biological target: SpPex13
# In short: as §1
# SpRvs167 = biological target: SpRvs167
# In short: as §1
# SpSla1-D1-D2 = biological target: SpSla1-D1-D2
# In short: as §1
# SpSla1-D3 = biological target: SpSla1-D3
# In short: as §1
binder,measurement,setting,value
B1,SPOT peptide array binding signal intensity,AgAbp1,4.5
same,SPOT peptide array binding signal intensity,AgBbc1,0.75
same,SPOT peptide array binding signal intensity,AgBem1-D1,5.5
same,SPOT peptide array binding signal intensity,AgBzz1-D1,26
same,SPOT peptide array binding signal intensity,AgBzz1-D2,14
same,SPOT peptide array binding signal intensity,AgCyk3,≤ 0
same,SPOT peptide array binding signal intensity,AgFus1,42
same,SPOT peptide array binding signal intensity,AgHof1,11.5
same,SPOT peptide array binding signal intensity,AgHse1,716
same,SPOT peptide array binding signal intensity,AgLsb1,≤ 0
same,SPOT peptide array binding signal intensity,AgLsb4,18
same,SPOT peptide array binding signal intensity,AgMyo5,≤ 0
same,SPOT peptide array binding signal intensity,AgNbp2,4
same,SPOT peptide array binding signal intensity,AgRvs167,7
same,SPOT peptide array binding signal intensity,AgSho1,11.5
same,SPOT peptide array binding signal intensity,AgSla1-D1-D2,≤ 0
same,SPOT peptide array binding signal intensity,AgSla1-D3,≤ 0
same,SPOT peptide array binding signal intensity,CaAbp1-D1,33.5
same,SPOT peptide array binding signal intensity,CaAbp1-D2,26
same,SPOT peptide array binding signal intensity,CaBbc1,8
same,SPOT peptide array binding signal intensity,CaBem1-D1,4
same,SPOT peptide array binding signal intensity,CaBzz1-D1,31
same,SPOT peptide array binding signal intensity,CaBzz1-D2,2.5
same,SPOT peptide array binding signal intensity,CaCyk3,≤ 0
same,SPOT peptide array binding signal intensity,CaFus1,283
same,SPOT peptide array binding signal intensity,CaHof1,1.5
same,SPOT peptide array binding signal intensity,CaHse1,21
same,SPOT peptide array binding signal intensity,CaLsb1,≤ 0
same,SPOT peptide array binding signal intensity,CaLsb4,≤ 0
same,SPOT peptide array binding signal intensity,CaMyo5,6.25
same,SPOT peptide array binding signal intensity,CaNbp2,193
same,SPOT peptide array binding signal intensity,CaRvs167,1.33
same,SPOT peptide array binding signal intensity,CaRvs167-3,1.25
same,SPOT peptide array binding signal intensity,CaSho1,74.5
same,SPOT peptide array binding signal intensity,CaSla1-D1-D2,≤ 0
same,SPOT peptide array binding signal intensity,CaSla1-D3,≤ 0
same,SPOT peptide array binding signal intensity,ScAbp1,11
same,SPOT peptide array binding signal intensity,ScBbc1,1.5
same,SPOT peptide array binding signal intensity,ScBem1-D1,1
same,SPOT peptide array binding signal intensity,ScBzz1-D1,39.5
same,SPOT peptide array binding signal intensity,ScBzz1-D2,18
same,SPOT peptide array binding signal intensity,ScCyk3,16
same,SPOT peptide array binding signal intensity,ScFus1,34
same,SPOT peptide array binding signal intensity,ScHof1,2
same,SPOT peptide array binding signal intensity,ScHse1,1260
same,SPOT peptide array binding signal intensity,ScLsb1,≤ 0
same,SPOT peptide array binding signal intensity,ScLsb2,≤ 0
same,SPOT peptide array binding signal intensity,ScLsb3,≤ 0
same,SPOT peptide array binding signal intensity,ScLsb4,3
same,SPOT peptide array binding signal intensity,ScMyo3,3.5
same,SPOT peptide array binding signal intensity,ScMyo5,4
same,SPOT peptide array binding signal intensity,ScNbp2,28
same,SPOT peptide array binding signal intensity,ScPex13,≤ 0
same,SPOT peptide array binding signal intensity,ScRvs167,0.167
same,SPOT peptide array binding signal intensity,ScSho1,87.5
same,SPOT peptide array binding signal intensity,ScSla1-D1-D2,≤ 0
same,SPOT peptide array binding signal intensity,ScSla1-D3,1
same,SPOT peptide array binding signal intensity,SpAbp1-D1,11
same,SPOT peptide array binding signal intensity,SpBbc1,≤ 0
same,SPOT peptide array binding signal intensity,SpBzz1-D1,14.5
same,SPOT peptide array binding signal intensity,SpBzz1-D2,≤ 0
same,SPOT peptide array binding signal intensity,SpCyk3,≤ 0
same,SPOT peptide array binding signal intensity,SpHof1,11.5
same,SPOT peptide array binding signal intensity,SpHof1-2,4
same,SPOT peptide array binding signal intensity,SpHof1-3,70
same,SPOT peptide array binding signal intensity,SpHse1,983
same,SPOT peptide array binding signal intensity,SpLsb1,≤ 0
same,SPOT peptide array binding signal intensity,SpLsb4,≤ 0
same,SPOT peptide array binding signal intensity,SpMyo1,9
same,SPOT peptide array binding signal intensity,SpNbp2,16
same,SPOT peptide array binding signal intensity,SpPex13,≤ 0
same,SPOT peptide array binding signal intensity,SpRvs167,0.5
same,SPOT peptide array binding signal intensity,SpSla1-D1-D2,≤ 0
same,SPOT peptide array binding signal intensity,SpSla1-D3,≤ 0
B2,SPOT peptide array binding signal intensity,SpBzz1-D2,1
same,SPOT peptide array binding signal intensity,SpCyk3,30
same,SPOT peptide array binding signal intensity,SpHof1,272
same,SPOT peptide array binding signal intensity,SpHof1-2,31
same,SPOT peptide array binding signal intensity,SpHof1-3,461
same,SPOT peptide array binding signal intensity,SpHse1,625
same,SPOT peptide array binding signal intensity,SpLsb1,10.8
same,SPOT peptide array binding signal intensity,SpLsb4,108
same,SPOT peptide array binding signal intensity,SpMyo1,3
same,SPOT peptide array binding signal intensity,SpNbp2,802
same,SPOT peptide array binding signal intensity,SpPex13,124
same,SPOT peptide array binding signal intensity,SpRvs167,115
same,SPOT peptide array binding signal intensity,SpSla1-D1-D2,1
same,SPOT peptide array binding signal intensity,SpSla1-D3,6.5
